Source: the supplement of paper PMC11732987, “Enantioselective OTUD7B fragment discovery through chemoproteomics screening and high-throughput optimisation” (Communications Chemistry, 2025)

Experiments:
Assay in all cases: log2 ratio of Biotin-Ahx-Ub-VS probe labelling (fragment/DMSO); higher = less target engagement (more negative = stronger competition), active = hit call of the paper (q ≤ 0.05, log2 ratio ≤ -1)
Settings in all cases: compound concentration: 200 uM; treatment time: 3 h
ALG13 = target: T1, ALG13 (UniProt Q9NP73)
T1 sequence (whole entry): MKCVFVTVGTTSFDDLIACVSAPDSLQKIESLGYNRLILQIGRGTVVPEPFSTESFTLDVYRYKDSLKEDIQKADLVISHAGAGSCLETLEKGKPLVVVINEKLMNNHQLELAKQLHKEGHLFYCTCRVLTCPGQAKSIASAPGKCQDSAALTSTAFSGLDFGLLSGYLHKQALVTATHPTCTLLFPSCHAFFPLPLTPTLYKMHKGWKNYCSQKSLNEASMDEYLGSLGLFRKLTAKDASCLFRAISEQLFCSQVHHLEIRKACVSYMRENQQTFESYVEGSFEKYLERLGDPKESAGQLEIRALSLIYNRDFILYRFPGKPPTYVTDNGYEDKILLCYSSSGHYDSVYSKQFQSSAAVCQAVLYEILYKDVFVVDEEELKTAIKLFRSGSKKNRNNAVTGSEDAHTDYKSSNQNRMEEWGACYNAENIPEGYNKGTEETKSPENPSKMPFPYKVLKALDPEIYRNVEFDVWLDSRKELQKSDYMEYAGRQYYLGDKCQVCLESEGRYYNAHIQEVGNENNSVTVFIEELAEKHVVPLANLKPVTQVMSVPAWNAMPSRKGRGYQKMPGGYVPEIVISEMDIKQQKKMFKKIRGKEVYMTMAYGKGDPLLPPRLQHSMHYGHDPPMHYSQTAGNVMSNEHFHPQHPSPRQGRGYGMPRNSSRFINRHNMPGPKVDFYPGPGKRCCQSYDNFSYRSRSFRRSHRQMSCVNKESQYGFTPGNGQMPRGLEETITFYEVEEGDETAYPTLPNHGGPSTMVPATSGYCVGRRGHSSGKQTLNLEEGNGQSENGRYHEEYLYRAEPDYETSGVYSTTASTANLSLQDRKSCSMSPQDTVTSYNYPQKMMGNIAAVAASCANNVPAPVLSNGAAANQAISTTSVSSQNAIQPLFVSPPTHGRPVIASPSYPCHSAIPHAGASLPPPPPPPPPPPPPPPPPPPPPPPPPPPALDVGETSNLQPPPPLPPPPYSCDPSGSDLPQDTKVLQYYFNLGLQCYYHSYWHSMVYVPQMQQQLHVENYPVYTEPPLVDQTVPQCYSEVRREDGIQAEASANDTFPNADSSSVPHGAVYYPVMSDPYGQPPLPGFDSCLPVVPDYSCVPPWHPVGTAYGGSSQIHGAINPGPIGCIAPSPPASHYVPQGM
How it was run: (§1)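 HEK293T lysate (495 µg per sample, in Tris/CHAPS/IGEPAL buffer with protease inhibitors) was exposed in triplicate for 3 h to fragment at 200 µM or to vehicle, then to Biotin-Ahx-Ub-VS at 0.5 µM final for 1 h. Labelled DUBs were enriched on NeutrAvidin, digested with LysC and trypsin, and analysed by diaPASEF LC-MS/MS. Spectronaut label-free quantities were normalised to the global median, and values are average log2 ratios of fragment over vehicle from an unpaired t-test. Only proteins with ≥2 unique peptides were used.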

ATXN3 = ATXN3 (UniProt P54252)
ATXN3, sequence (P54252 whole entry): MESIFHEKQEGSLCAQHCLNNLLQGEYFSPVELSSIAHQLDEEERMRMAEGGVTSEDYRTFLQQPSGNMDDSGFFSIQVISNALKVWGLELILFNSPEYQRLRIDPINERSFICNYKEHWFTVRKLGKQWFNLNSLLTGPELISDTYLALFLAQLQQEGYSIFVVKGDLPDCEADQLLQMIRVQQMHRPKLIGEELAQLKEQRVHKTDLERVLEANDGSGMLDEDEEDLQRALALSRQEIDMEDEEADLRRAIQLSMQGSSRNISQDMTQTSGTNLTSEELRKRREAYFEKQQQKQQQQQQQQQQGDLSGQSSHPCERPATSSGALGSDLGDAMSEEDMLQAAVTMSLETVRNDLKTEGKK
How it was run: as §1

BAP1 = target: T2, BAP1 (UniProt Q92560)
T2 sequence (whole entry): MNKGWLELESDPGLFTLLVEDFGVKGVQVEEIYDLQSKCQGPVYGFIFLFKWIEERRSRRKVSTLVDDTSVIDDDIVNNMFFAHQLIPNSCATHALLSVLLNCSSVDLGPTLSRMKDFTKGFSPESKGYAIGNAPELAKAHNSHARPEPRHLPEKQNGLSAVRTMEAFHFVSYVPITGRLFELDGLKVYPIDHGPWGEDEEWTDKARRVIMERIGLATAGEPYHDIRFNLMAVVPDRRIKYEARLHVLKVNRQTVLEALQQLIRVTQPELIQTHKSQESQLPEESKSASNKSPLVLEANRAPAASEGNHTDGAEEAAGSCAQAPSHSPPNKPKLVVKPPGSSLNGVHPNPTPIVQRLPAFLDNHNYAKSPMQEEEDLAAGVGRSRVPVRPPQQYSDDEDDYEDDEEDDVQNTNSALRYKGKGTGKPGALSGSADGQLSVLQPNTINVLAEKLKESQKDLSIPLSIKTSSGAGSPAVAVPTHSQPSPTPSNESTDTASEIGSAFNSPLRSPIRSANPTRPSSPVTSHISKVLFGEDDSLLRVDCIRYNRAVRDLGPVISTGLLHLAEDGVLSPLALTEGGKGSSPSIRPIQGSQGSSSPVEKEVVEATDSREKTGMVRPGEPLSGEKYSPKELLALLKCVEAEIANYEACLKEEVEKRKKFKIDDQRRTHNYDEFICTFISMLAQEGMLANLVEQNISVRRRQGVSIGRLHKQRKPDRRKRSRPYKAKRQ
How it was run: as §1

EIF3F = EIF3F (UniProt O00303)
EIF3F, sequence (O00303 whole entry): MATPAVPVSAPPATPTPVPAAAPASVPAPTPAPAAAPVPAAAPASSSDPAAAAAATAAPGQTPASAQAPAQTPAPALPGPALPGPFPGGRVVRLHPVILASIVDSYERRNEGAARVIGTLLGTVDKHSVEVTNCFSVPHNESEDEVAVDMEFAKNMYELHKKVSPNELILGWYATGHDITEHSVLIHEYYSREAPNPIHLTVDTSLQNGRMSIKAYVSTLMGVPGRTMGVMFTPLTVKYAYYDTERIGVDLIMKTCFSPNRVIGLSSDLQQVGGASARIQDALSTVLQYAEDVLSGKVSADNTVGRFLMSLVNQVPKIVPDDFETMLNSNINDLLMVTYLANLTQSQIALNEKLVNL
How it was run: as §1

EIF3H = EIF3H (UniProt O15372)
EIF3H, sequence (O15372 whole entry): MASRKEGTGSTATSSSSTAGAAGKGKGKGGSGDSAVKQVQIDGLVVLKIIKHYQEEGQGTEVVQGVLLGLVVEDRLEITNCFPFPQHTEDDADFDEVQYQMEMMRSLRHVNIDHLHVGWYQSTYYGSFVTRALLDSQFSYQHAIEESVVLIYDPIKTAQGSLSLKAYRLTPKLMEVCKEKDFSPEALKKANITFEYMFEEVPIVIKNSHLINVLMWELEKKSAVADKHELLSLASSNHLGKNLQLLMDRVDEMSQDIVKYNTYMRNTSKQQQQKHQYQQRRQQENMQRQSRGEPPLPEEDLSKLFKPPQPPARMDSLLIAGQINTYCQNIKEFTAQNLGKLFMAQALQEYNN
How it was run: as §1

FAM105A = target: T3, FAM105A (UniProt Q9NUU6)
T3 sequence (whole entry): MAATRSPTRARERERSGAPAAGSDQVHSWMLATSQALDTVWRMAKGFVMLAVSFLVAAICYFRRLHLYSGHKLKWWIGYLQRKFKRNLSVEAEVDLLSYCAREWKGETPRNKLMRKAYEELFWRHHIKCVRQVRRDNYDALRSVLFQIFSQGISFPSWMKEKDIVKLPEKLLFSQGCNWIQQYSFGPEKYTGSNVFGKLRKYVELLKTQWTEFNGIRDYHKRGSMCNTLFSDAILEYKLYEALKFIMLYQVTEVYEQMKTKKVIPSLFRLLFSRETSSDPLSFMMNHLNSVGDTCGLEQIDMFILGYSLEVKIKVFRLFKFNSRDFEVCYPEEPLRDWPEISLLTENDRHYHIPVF
How it was run: as §1

OTUB1 = OTUB1 (UniProt Q96FW1)
OTUB1, sequence (Q96FW1 whole entry): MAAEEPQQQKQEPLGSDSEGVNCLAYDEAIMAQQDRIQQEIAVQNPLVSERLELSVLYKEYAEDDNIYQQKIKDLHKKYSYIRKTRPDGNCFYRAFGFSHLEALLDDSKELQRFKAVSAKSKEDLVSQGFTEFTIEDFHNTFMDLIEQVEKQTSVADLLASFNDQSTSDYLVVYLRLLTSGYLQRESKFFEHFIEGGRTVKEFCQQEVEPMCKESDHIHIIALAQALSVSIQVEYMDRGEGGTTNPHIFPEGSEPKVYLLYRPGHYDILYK
How it was run: as §1

OTUD4 = target: T4, OTUD4 (UniProt Q01804)
T4 sequence (whole entry): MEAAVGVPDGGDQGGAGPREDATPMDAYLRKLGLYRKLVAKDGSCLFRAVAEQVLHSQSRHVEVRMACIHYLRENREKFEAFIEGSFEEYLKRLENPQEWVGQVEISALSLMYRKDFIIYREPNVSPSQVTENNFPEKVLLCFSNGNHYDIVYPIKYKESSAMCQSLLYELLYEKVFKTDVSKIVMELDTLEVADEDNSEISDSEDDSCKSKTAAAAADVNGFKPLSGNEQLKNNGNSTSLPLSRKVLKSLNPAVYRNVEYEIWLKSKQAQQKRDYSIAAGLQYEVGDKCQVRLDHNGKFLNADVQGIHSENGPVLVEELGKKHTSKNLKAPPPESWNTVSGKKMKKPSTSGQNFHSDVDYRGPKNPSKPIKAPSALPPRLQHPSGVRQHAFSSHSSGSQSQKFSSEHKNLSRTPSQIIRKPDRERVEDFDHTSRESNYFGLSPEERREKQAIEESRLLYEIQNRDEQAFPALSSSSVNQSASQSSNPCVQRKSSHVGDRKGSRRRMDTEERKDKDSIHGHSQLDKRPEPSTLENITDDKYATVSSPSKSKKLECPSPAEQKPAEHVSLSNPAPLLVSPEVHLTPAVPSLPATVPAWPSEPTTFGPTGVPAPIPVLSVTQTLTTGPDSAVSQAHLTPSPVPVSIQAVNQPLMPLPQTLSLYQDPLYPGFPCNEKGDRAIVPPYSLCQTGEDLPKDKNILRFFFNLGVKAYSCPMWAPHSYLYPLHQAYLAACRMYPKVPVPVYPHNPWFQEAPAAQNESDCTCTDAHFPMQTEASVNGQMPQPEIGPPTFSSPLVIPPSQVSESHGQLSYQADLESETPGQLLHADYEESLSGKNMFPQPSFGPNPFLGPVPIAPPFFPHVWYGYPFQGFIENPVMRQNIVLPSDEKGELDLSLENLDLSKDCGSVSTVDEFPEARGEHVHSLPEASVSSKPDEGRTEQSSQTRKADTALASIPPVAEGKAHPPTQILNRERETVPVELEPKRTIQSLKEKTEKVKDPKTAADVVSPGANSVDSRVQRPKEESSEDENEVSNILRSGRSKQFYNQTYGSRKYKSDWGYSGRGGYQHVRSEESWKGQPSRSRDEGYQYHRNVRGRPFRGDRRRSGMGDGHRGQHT
How it was run: as §1

OTUD5 = target: T5, OTUD5 (UniProt Q96G74)
T5 sequence (whole entry): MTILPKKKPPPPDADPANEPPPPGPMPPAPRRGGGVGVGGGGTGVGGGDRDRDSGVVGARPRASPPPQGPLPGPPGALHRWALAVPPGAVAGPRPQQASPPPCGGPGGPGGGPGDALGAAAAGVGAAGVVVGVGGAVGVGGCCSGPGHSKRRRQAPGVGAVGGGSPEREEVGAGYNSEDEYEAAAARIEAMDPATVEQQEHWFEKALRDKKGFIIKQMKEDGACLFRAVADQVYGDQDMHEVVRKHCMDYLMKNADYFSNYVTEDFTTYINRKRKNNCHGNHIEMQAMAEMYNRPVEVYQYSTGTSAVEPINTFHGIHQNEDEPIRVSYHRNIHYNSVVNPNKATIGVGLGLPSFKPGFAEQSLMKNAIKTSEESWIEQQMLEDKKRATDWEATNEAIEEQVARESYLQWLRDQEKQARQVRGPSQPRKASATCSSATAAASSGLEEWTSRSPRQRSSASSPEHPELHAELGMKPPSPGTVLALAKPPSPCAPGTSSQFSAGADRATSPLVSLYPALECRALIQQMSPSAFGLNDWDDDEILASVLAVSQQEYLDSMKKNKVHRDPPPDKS
How it was run: as §1

Measured: log2 ratio of Biotin-Ahx-Ub-VS probe labelling

O=C(CCl)Nc1cccc2ncccc12
active: BAP1 -3.71
inactive: ALG13 -0.13 | ATXN3 0.14 | EIF3F 0.254 | EIF3H -0.273 | FAM105A -0.205 | OTUB1 0.156 | OTUD4 -0.176 | OTUD5 -0.516
